Our source for the relative cell viability values is the supplement of paper PMC9492666.
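Note: breast cancer cell viability read out with the CCK-8 kit after co-treatment of each compound with the ferroptosis inducer RSL3.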

In this assay the test system is HCC1937. As to the kind of experiment: relative cell viability, compound + RSL3, vs DMSO (fraction of DMSO control); higher = less growth inhibition. Conditions: 72 h.
Consider `N#Cc1c(O)c2c(-c3ccc(-c4ccccc4O)cc3)csc2[nH]c1=O` + COC(=O)c1ccc([C@H]2c3[nH]c4ccccc4c3C[C@H](C(=O)OC)N2C(=O)CCl)cc1 [RSL3], for which the relative cell viability was found to be 0.412.

As for `COC(=O)c1sccc1S(=O)(=O)Nc1ccc(Nc2ccccc2)cc1OC` + COC(=O)c1ccc([C@H]2c3[nH]c4ccccc4c3C[C@H](C(=O)OC)N2C(=O)CCl)cc1 [RSL3], the relative cell viability stood at 0.347. For `CSc1ccc(C(=O)/C=C/c2cc(C)c(OC(C)(C)C(=O)O)c(C)c2)cc1` [Elafibranor] + COC(=O)c1ccc([C@H]2c3[nH]c4ccccc4c3C[C@H](C(=O)OC)N2C(=O)CCl)cc1 [RSL3], the relative cell viability came out at 0.83. As to `CC(C)=CCC[C@](C)(O)[C@H]1CC[C@]2(C)[C@@H]1[C@H](O)C[C@@H]1[C@@]3(C)CC[C@H](O)C(C)(C)[C@@H]3[C@@H](O)C[C@]12C` [(20S)-Protopanaxatriol] + COC(=O)c1ccc([C@H]2c3[nH]c4ccccc4c3C[C@H](C(=O)OC)N2C(=O)CCl)cc1 [RSL3], the relative cell viability stood at 0.762.

Regarding `C=CC[S+]([O-])C[C@H](N)C(=O)O` (stereo partly drawn) [Alliin] + COC(=O)c1ccc([C@H]2c3[nH]c4ccccc4c3C[C@H](C(=O)OC)N2C(=O)CCl)cc1 [RSL3], the relative cell viability was determined as 0.554. On to `CC(C)(C)c1ccc(-c2nc3ccccc3[nH]2)cc1` + COC(=O)c1ccc([C@H]2c3[nH]c4ccccc4c3C[C@H](C(=O)OC)N2C(=O)CCl)cc1 [RSL3], for which the relative cell viability amounted to 0.529. With `CC(C)(O)[C@@H]1Cc2cc3ccc(=O)oc3cc2O1` [marmesin] + COC(=O)c1ccc([C@H]2c3[nH]c4ccccc4c3C[C@H](C(=O)OC)N2C(=O)CCl)cc1 [RSL3], the relative cell viability was found to be 0.412.

Take `COc1ccc(-c2coc3cc(O)cc(O)c3c2=O)cc1` [Biochanin A] + COC(=O)c1ccc([C@H]2c3[nH]c4ccccc4c3C[C@H](C(=O)OC)N2C(=O)CCl)cc1 [RSL3]: the relative cell viability was found to be 0.66.

As to `O=C(NN1CCCCC1)c1nn(-c2ccc(Cl)cc2Cl)c(-c2ccc(C#Cc3ccc(C(F)(F)F)cc3)s2)c1CNS(=O)(=O)N1CCCC1` + COC(=O)c1ccc([C@H]2c3[nH]c4ccccc4c3C[C@H](C(=O)OC)N2C(=O)CCl)cc1 [RSL3], the relative cell viability worked out at 0.75. As to `CN1CCN(C(=O)C2C(C(=O)O)[C@H]3CC[C@@H]2O3)CC1` (stereo partly drawn) + COC(=O)c1ccc([C@H]2c3[nH]c4ccccc4c3C[C@H](C(=O)OC)N2C(=O)CCl)cc1 [RSL3], the relative cell viability was found to be 0.313. Turning to `O=C(O)c1cccc(N=Nc2c(O)[nH]c3ccc(S(=O)(=O)NCc4ccc(F)cc4)cc23)c1` + COC(=O)c1ccc([C@H]2c3[nH]c4ccccc4c3C[C@H](C(=O)OC)N2C(=O)CCl)cc1 [RSL3], the relative cell viability was determined as 0.516. With `Cc1nc2ccc(C(=O)N3CCC4(CC3)CC(=O)c3c(cnn3C(C)C)C4)cc2[nH]1` + COC(=O)c1ccc([C@H]2c3[nH]c4ccccc4c3C[C@H](C(=O)OC)N2C(=O)CCl)cc1 [RSL3], the relative cell viability was 0.402. Take `Oc1ccc2c(c1)OCO2` [Sesamol] + COC(=O)c1ccc([C@H]2c3[nH]c4ccccc4c3C[C@H](C(=O)OC)N2C(=O)CCl)cc1 [RSL3]: the relative cell viability stood at 0.399. Regarding `COc1cc(N2CCN(C)CC2)ccc1Nc1ncc2c(n1)N(C1CCC1)C(=O)N(c1c(C)cccc1C)C2` + COC(=O)c1ccc([C@H]2c3[nH]c4ccccc4c3C[C@H](C(=O)OC)N2C(=O)CCl)cc1 [RSL3], the relative cell viability came out at 0.334.

As to `O=C(Nc1cccnn1)N1CCC(=Cc2cccc(Oc3ccc(C(F)(F)F)cn3)c2)CC1` + COC(=O)c1ccc([C@H]2c3[nH]c4ccccc4c3C[C@H](C(=O)OC)N2C(=O)CCl)cc1 [RSL3], the relative cell viability is 0.686.

As for `Cc1cnc(C(=O)NCCc2ccc(S(=O)(=O)NC(=O)NC3CCCCC3)cc2)cn1` [Glipizide] + COC(=O)c1ccc([C@H]2c3[nH]c4ccccc4c3C[C@H](C(=O)OC)N2C(=O)CCl)cc1 [RSL3], the relative cell viability turned out to be 0.597. Then `O=c1cc(-c2ccc(O)c(-c3c(O)cc(O)c4c(=O)cc(-c5ccc(O)cc5)oc34)c2)oc2cc(O)cc(O)c12` [Amentoflavone] + COC(=O)c1ccc([C@H]2c3[nH]c4ccccc4c3C[C@H](C(=O)OC)N2C(=O)CCl)cc1 [RSL3], with 0.318. `CC(=O)Nc1nc(C)c(S(=O)(=O)Nc2ccc(C(O)(C(F)(F)F)C(F)(F)F)cc2)s1` + COC(=O)c1ccc([C@H]2c3[nH]c4ccccc4c3C[C@H](C(=O)OC)N2C(=O)CCl)cc1 [RSL3]: the relative cell viability was 0.484. For the compound `Cc1ccc(C)c(OCCCC(C)(C)C(=O)O)c1` [Gemfibrozil] + COC(=O)c1ccc([C@H]2c3[nH]c4ccccc4c3C[C@H](C(=O)OC)N2C(=O)CCl)cc1 [RSL3], the relative cell viability turned out to be 0.631.

Regarding `CC(C)(C)N1C(=O)C(Nc2ccc(N3CCCCC3)cc2)=C(c2ccccc2)S1(=O)=O` + COC(=O)c1ccc([C@H]2c3[nH]c4ccccc4c3C[C@H](C(=O)OC)N2C(=O)CCl)cc1 [RSL3], the relative cell viability turned out to be 0.686. Then `O=C1C(SCCO)=C(SCCO)C(=O)c2ccccc21` + COC(=O)c1ccc([C@H]2c3[nH]c4ccccc4c3C[C@H](C(=O)OC)N2C(=O)CCl)cc1 [RSL3], with 0.388. Turning to `Nc1ccc(C(=O)O)c(O)c1` [Aminopar] + COC(=O)c1ccc([C@H]2c3[nH]c4ccccc4c3C[C@H](C(=O)OC)N2C(=O)CCl)cc1 [RSL3], the relative cell viability turned out to be 0.822. As to `COc1ccc(-c2cc(=O)c3c(O)c(OC)c(OC)c(OC)c3o2)cc1OC` + COC(=O)c1ccc([C@H]2c3[nH]c4ccccc4c3C[C@H](C(=O)OC)N2C(=O)CCl)cc1 [RSL3], the relative cell viability came to 0.343. In the case of `CCCCCC=CC(=O)CCc1ccc(O)c(OC)c1` [6-Shogaol] + COC(=O)c1ccc([C@H]2c3[nH]c4ccccc4c3C[C@H](C(=O)OC)N2C(=O)CCl)cc1 [RSL3], the relative cell viability was 0.608. Turning to `CC(C)CCC[C@@H](C)[C@H]1CC[C@H]2[C@@H]3CCC4=CC(=NO)CC[C@]4(C)[C@H]3CC[C@]12C` [Olesoxime] + COC(=O)c1ccc([C@H]2c3[nH]c4ccccc4c3C[C@H](C(=O)OC)N2C(=O)CCl)cc1 [RSL3], the relative cell viability came out at 0.454. Then `O=C(CCCCCCCC(=O)NCCO)NCCO` [Adelmidrol] + COC(=O)c1ccc([C@H]2c3[nH]c4ccccc4c3C[C@H](C(=O)OC)N2C(=O)CCl)cc1 [RSL3], with 0.659; and `Cc1cc(C)c(S(=O)(=O)Nc2cccc(C(F)(F)F)c2)c(C)c1` + COC(=O)c1ccc([C@H]2c3[nH]c4ccccc4c3C[C@H](C(=O)OC)N2C(=O)CCl)cc1 [RSL3], with 0.504. As for `C=C(C)[C@@H]1CCC2=CC(=O)C[C@@H](C)[C@]2(C)C1` [Nootkatone] + COC(=O)c1ccc([C@H]2c3[nH]c4ccccc4c3C[C@H](C(=O)OC)N2C(=O)CCl)cc1 [RSL3], the relative cell viability worked out at 0.509. Then `CCCCCCCCCCCCCCCC(=O)NCCO` [Palmidrol] + COC(=O)c1ccc([C@H]2c3[nH]c4ccccc4c3C[C@H](C(=O)OC)N2C(=O)CCl)cc1 [RSL3], with 0.655; and `CC(C)c1nc(N(C)S(C)(=O)=O)nc(-c2ccc(F)cc2)c1/C=C/[C@@H](O)C[C@@H](O)CC(=O)O` [Rosuvastatin] + COC(=O)c1ccc([C@H]2c3[nH]c4ccccc4c3C[C@H](C(=O)OC)N2C(=O)CCl)cc1 [RSL3], with 0.54; and `O=C1c2cc(CO)cc(O)c2C(=O)c2c(O[C@@H]3O[C@H](CO)[C@@H](O)[C@H](O)[C@H]3O)cccc21` [Aloe-emodin-8-O-beta-D-glucopyranoside] + COC(=O)c1ccc([C@H]2c3[nH]c4ccccc4c3C[C@H](C(=O)OC)N2C(=O)CCl)cc1 [RSL3], with 0.368. Take `CCCc1cc(-c2nc(-c3ccc(NS(C)(=O)=O)cc3)cs2)ccn1` + COC(=O)c1ccc([C@H]2c3[nH]c4ccccc4c3C[C@H](C(=O)OC)N2C(=O)CCl)cc1 [RSL3]: the relative cell viability came to 0.322. As for `N[C@@H](Cc1c[nH]cn1)C(=O)O` [histidine] + COC(=O)c1ccc([C@H]2c3[nH]c4ccccc4c3C[C@H](C(=O)OC)N2C(=O)CCl)cc1 [RSL3], the relative cell viability is 0.622.
